# According to publication PMC12820563, “FoxP3 forms a head-to-head dimer in vivo and stabilizes its multimerization on adjacent microsatellites”:
# Over roughly 16,000 sequences, “rpm ratio (pull-down/input)” has its median near 0.94; the highest 2% begin near 1.7. What follows is part of a selection rich in the highest values, with near analogues and random picks from the rest.
# Biological target: T1, MBP-FoxP1dN (Mus musculus, UniProt P58462 326-579)
# T1 sequence: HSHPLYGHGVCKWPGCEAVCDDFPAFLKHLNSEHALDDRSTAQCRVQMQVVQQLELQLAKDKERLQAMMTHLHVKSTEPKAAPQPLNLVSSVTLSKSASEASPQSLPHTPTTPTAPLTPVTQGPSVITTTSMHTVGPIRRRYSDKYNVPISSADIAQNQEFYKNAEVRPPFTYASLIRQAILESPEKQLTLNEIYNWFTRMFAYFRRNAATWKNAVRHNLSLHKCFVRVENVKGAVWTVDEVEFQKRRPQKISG
# Experiment: PD-seq (MBP pull-down with sequencing); 20 mM Tris-HCl pH 7.5, 100 mM NaCl, 1.5 mM MgCl2, 0.4 uM protein, 0.1 uM dsDNA library, 30 min, room temperature, amylose pull-down; high values mean tight binding
# Settings: protein: recombinant; tags: His6-MBP; chain copies: 2; dsDNA, one strand shown
# How it was run: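 Protein and DNA were mixed at 0.4 µM and 0.1 µM and held for 30 min at room temperature in Tris pH 7.5 buffer with NaCl and MgCl2; the protein was a His6-MBP-tagged, N-terminally truncated mouse FoxP3 or FoxP1 fragment from E. coli, and the DNA a Klenow-filled double-stranded degenerate library. Amylose resin captured the complexes, which were washed three times. Binding is read as reads-per-million enrichment of pull-down versus input after Illumina sequencing, with replicates pooled.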
row,Sequence,binding signal
1,GATGATTGTTCTCCCAGCTGATGAATTTAGATGCTCGAGTAAACAAATTTTCCTAATCTTTCTGTTCAAGCGCCATCTAC,1.78 RPM ratio (pull-down/input)
2,GATGATTGTTCTCCCAGCTGATGAATTGGATGCGTCGAGTAAACAAATTTTCCTAATCTTTCTGTTCAAGCGCCATCTAC,1.29 RPM ratio (pull-down/input)
3,GATGATTGTTCTCCCAGCTGATGAATTGTTATTTTCGAGTAAACAAATTTTCCTAATCTTTCTGTTCAAGCGCCATCTAC,3.47 RPM ratio (pull-down/input)
4,GATGATTGTTCTCCCAGCTGATGAATTTCAATAATCGAGTAAACAAATTTTCCTAATCTTTCTGTTCAAGCGCCATCTAC,1.31 RPM ratio (pull-down/input)
5,GATGATTGTTCTCCCAGCTGATGAATTTTCTTTGTCGAGTAAACAAATTTTCCTAATCTTTCTGTTCAAGCGCCATCTAC,1.11 RPM ratio (pull-down/input)
6,GATGATTGTTCTCCCAGCTGATGAATTTTACTGGTCGAGTAAACAAATTTTCCTAATCTTTCTGTTCAAGCGCCATCTAC,0.796 RPM ratio (pull-down/input)
7,GATGATTGTTCTCCCAGCTGATGAATTGGATGTATCGAGTAAACAAATTTTCCTAATCTTTCTGTTCAAGCGCCATCTAC,1.1 RPM ratio (pull-down/input)
8,GATGATTGTTCTCCCAGCTGATGAATTTCTGTCATCGAGTAAACAAATTTTCCTAATCTTTCTGTTCAAGCGCCATCTAC,1.15 RPM ratio (pull-down/input)
9,GATGATTGTTCTCCCAGCTGATGAATTCATACATTCGAGTAAACAAATTTTCCTAATCTTTCTGTTCAAGCGCCATCTAC,1.01 RPM ratio (pull-down/input)
10,GATGATTGTTCTCCCAGCTGATGAATTGACACAATCGAGTAAACAAATTTTCCTAATCTTTCTGTTCAAGCGCCATCTAC,1.75 RPM ratio (pull-down/input)
11,GATGATTGTTCTCCCAGCTGATGAATTTGCGTTGTCGAGTAAACAAATTTTCCTAATCTTTCTGTTCAAGCGCCATCTAC,1.29 RPM ratio (pull-down/input)
12,GATGATTGTTCTCCCAGCTGATGAATTTCCGAGGTCGAGTAAACAAATTTTCCTAATCTTTCTGTTCAAGCGCCATCTAC,0.721 RPM ratio (pull-down/input)
13,GATGATTGTTCTCCCAGCTGATGAATTCTGTGGATCGAGTAAACAAATTTTCCTAATCTTTCTGTTCAAGCGCCATCTAC,0.956 RPM ratio (pull-down/input)
14,GATGATTGTTCTCCCAGCTGATGAATTATGTTGATCGAGTAAACAAATTTTCCTAATCTTTCTGTTCAAGCGCCATCTAC,2.81 RPM ratio (pull-down/input)
15,GATGATTGTTCTCCCAGCTGATGAATTCTCTCGCTCGAGTAAACAAATTTTCCTAATCTTTCTGTTCAAGCGCCATCTAC,0.825 RPM ratio (pull-down/input)
16,GATGATTGTTCTCCCAGCTGATGAATTATCTGAATCGAGTAAACAAATTTTCCTAATCTTTCTGTTCAAGCGCCATCTAC,0.99 RPM ratio (pull-down/input)

row,Sequence,binding signal
1,GATGATTGTTCTCCCAGCTGATGAATTGCACACATCGAGTAAACAAATTTTCCTAATCTTTCTGTTCAAGCGCCATCTAC,1.31 RPM ratio (pull-down/input)
2,GATGATTGTTCTCCCAGCTGATGAATTTGGTTGGTCGAGTAAACAAATTTTCCTAATCTTTCTGTTCAAGCGCCATCTAC,0.868 RPM ratio (pull-down/input)
3,GATGATTGTTCTCCCAGCTGATGAATTTCGTTAATCGAGTAAACAAATTTTCCTAATCTTTCTGTTCAAGCGCCATCTAC,0.996 RPM ratio (pull-down/input)
4,GATGATTGTTCTCCCAGCTGATGAATTTTTGCTGTCGAGTAAACAAATTTTCCTAATCTTTCTGTTCAAGCGCCATCTAC,1.59 RPM ratio (pull-down/input)
5,GATGATTGTTCTCCCAGCTGATGAATTTATTGAATCGAGTAAACAAATTTTCCTAATCTTTCTGTTCAAGCGCCATCTAC,1.28 RPM ratio (pull-down/input)
6,GATGATTGTTCTCCCAGCTGATGAATTTGTGATTTCGAGTAAACAAATTTTCCTAATCTTTCTGTTCAAGCGCCATCTAC,1.41 RPM ratio (pull-down/input)
7,GATGATTGTTCTCCCAGCTGATGAATTCGGGGCCTCGAGTAAACAAATTTTCCTAATCTTTCTGTTCAAGCGCCATCTAC,0.744 RPM ratio (pull-down/input)
8,GATGATTGTTCTCCCAGCTGATGAATTGGTGCCATCGAGTAAACAAATTTTCCTAATCTTTCTGTTCAAGCGCCATCTAC,0.972 RPM ratio (pull-down/input)
9,GATGATTGTTCTCCCAGCTGATGAATTTGAGTGATCGAGTAAACAAATTTTCCTAATCTTTCTGTTCAAGCGCCATCTAC,0.906 RPM ratio (pull-down/input)
10,GATGATTGTTCTCCCAGCTGATGAATTTCTGTTGTCGAGTAAACAAATTTTCCTAATCTTTCTGTTCAAGCGCCATCTAC,2.16 RPM ratio (pull-down/input)
11,GATGATTGTTCTCCCAGCTGATGAATTTGGGCCATCGAGTAAACAAATTTTCCTAATCTTTCTGTTCAAGCGCCATCTAC,0.878 RPM ratio (pull-down/input)
12,GATGATTGTTCTCCCAGCTGATGAATTGTTTGGGTCGAGTAAACAAATTTTCCTAATCTTTCTGTTCAAGCGCCATCTAC,1.79 RPM ratio (pull-down/input)
13,GATGATTGTTCTCCCAGCTGATGAATTATGTGTTTCGAGTAAACAAATTTTCCTAATCTTTCTGTTCAAGCGCCATCTAC,1.51 RPM ratio (pull-down/input)
14,GATGATTGTTCTCCCAGCTGATGAATTGGTTGTATCGAGTAAACAAATTTTCCTAATCTTTCTGTTCAAGCGCCATCTAC,1.3 RPM ratio (pull-down/input)
15,GATGATTGTTCTCCCAGCTGATGAATTTTTGATGTCGAGTAAACAAATTTTCCTAATCTTTCTGTTCAAGCGCCATCTAC,1.3 RPM ratio (pull-down/input)
16,GATGATTGTTCTCCCAGCTGATGAATTCTTCCAATCGAGTAAACAAATTTTCCTAATCTTTCTGTTCAAGCGCCATCTAC,0.955 RPM ratio (pull-down/input)
